Some test systems named below: HCT-15 colon; HT29 colon; SNB-75 CNS; SNB-19 CNS; U251 CNS; PC-3 prostate; SK-MEL-5 melanoma; UACC-62 melanoma; LOX IMVI melanoma; SK-MEL-28 melanoma; SK-MEL-2 melanoma; EKVX NSCLC; SN12C renal; UO-31 renal; TK-10 renal; ACHN renal; CAKI-1 renal; A498 renal; CCRF-CEM leukemia; MOLT-4 leukemia.
Test in all cases: NCI-60 one-dose screen, 48 h (100 = growth as untreated, 0 = no growth, -100 = all killed)
Holding throughout (conditions): 10 µM unless noted

About 83,000 compounds went through this panel and 20% of them were active in at least one assay; those are over-represented in the sample as a whole.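 Method: cells in 96-well plates; compound added at one concentration; 48 h incubation; percent growth measured; values under 10 scored active.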 Values without a mark were called inactive. Activity calls are given as the source filed them.

For the molecule `Cn1cc(-c2nc(-c3c[nH]c4c(Cl)nccc34)cs2)c2ccccc21`, the growth was 98.6% in the test with HCT-15 colon; 83.5% with HT29 colon; 108% in the test on SNB-75 CNS; 94.5% in the test with SNB-19 CNS; 86.3% with U251 CNS; 86.1% in the test on PC-3 prostate. The growth in the test with SK-MEL-5 melanoma was 91.2%; with UACC-62 melanoma it was 97.5%; in the test with LOX IMVI melanoma, 102%; in the test on SK-MEL-28 melanoma, 108%; with SK-MEL-2 melanoma, 99.2%; with EKVX NSCLC it was 86.7%. For the same molecule, the growth with SN12C renal is 94.5%; in the test on UO-31 renal, 94.6%; in the test on TK-10 renal, 81.2%; in the test on ACHN renal, 107%; in the test on CAKI-1 renal, 87%; in the test with A498 renal, 77.8%. The growth with CCRF-CEM leukemia was 92.3%; with MOLT-4 leukemia, 83.9%.

Turning to `CCOC(=O)C#Cc1c(CC(=O)OCC)nnn1[C@H]1O[C@@H](CO)[C@@H]2OC(C)(C)O[C@@H]21`, the growth with HCT-15 colon is -12.8% (active); in the test on HT29 colon it was 29.2%; with SNB-75 CNS, 76.4%; in the test on SNB-19 CNS, 97.7%; with U251 CNS, 96.9%; in the test on PC-3 prostate, 89.4%. Further, the growth was 97.2% in the test with SK-MEL-5 melanoma; 84.8% in the test with UACC-62 melanoma; 47.3% in the test with LOX IMVI melanoma; 86.6% in the test with SK-MEL-28 melanoma; 101% in the test on SK-MEL-2 melanoma; 99.5% with EKVX NSCLC. Moreover, the growth with SN12C renal was 87.1%; in the test on UO-31 renal it was 15.7%; with TK-10 renal, 48.8%; with ACHN renal it was -49.4% (active); in the test on CAKI-1 renal, -88.4% (active); in the test on A498 renal, 111%. The growth in the test on CCRF-CEM leukemia is 11.7%; in the test with MOLT-4 leukemia, 50.1%.

With `COc1ccc(/C=N/NC(=O)Cn2nnc3ccccc32)cc1`, the growth was 104% in the test with HCT-15 colon; 105% in the test with HT29 colon; 90.6% in the test on SNB-75 CNS; 101% in the test with SNB-19 CNS; 102% in the test with U251 CNS; 95.9% with PC-3 prostate. Moreover, the growth in the test with SK-MEL-5 melanoma was 110%; in the test with UACC-62 melanoma it was 84.6%; in the test with LOX IMVI melanoma, 106%; in the test on SK-MEL-28 melanoma, 102%; with SK-MEL-2 melanoma it was 100%; in the test on EKVX NSCLC, 101%. Moreover, the growth is 86.6% in the test with SN12C renal; 77.8% with UO-31 renal; 111% in the test with TK-10 renal; 94.6% in the test with ACHN renal; 90.4% in the test on CAKI-1 renal; 98.4% in the test with A498 renal. Moreover, the growth was 106% in the test with CCRF-CEM leukemia and 93% in the test with MOLT-4 leukemia.

Turning to `FC(F)(F)c1cccc(-c2nnn(Cc3cc(-c4cccc(Cl)c4)no3)n2)c1`, the growth is 105% in the test with HCT-15 colon; 103% in the test on HT29 colon; 88.9% in the test with SNB-75 CNS; 97.7% in the test on SNB-19 CNS; 104% in the test with U251 CNS; 104% in the test on PC-3 prostate. In addition, the growth was 101% with SK-MEL-5 melanoma; 103% in the test on UACC-62 melanoma; 99.4% in the test with LOX IMVI melanoma; 112% with SK-MEL-28 melanoma; 114% in the test with SK-MEL-2 melanoma; 115% in the test with EKVX NSCLC. Also, the growth was 101% with SN12C renal; 85.7% in the test with UO-31 renal; 109% in the test with TK-10 renal; 107% in the test on ACHN renal; 98.9% in the test with CAKI-1 renal; 103% in the test with A498 renal. The growth was 96.1% in the test with CCRF-CEM leukemia and 107% in the test with MOLT-4 leukemia.

Consider `COc1ccc(C(c2cc(OC)c(OC)c(OC)c2)n2cncn2)cc1O` (stereo not given), for which the growth with HCT-15 colon is 14%; in the test on HT29 colon, 5.3% (active); with SNB-75 CNS it was 48.6%; with SNB-19 CNS, 33.3%; in the test with U251 CNS, 15.3%; in the test with PC-3 prostate it was 21.2%. The growth is 14.6% in the test on SK-MEL-5 melanoma; 32% with UACC-62 melanoma; 43.5% in the test with LOX IMVI melanoma; 57% with SK-MEL-28 melanoma; 55.9% with SK-MEL-2 melanoma; 39.8% in the test with EKVX NSCLC. The growth in the test on SN12C renal was 39.3%; in the test on UO-31 renal, 58%; in the test on TK-10 renal, 61.3%; in the test with ACHN renal, 52.4%; with CAKI-1 renal, 40.4%; in the test on A498 renal, 9.66% (active). In addition, the growth is 9.34% (active) in the test with CCRF-CEM leukemia and 16.7% in the test on MOLT-4 leukemia.

With `C#CCOc1cc(/C=N/Nc2nc(-c3ccc(OC)cc3)cs2)ccc1O`, the growth in the test on HCT-15 colon is 83.1%; in the test on HT29 colon, 92.6%; in the test on SNB-75 CNS it was 95.5%; in the test on SNB-19 CNS, 91.9%; in the test with U251 CNS, 83.8%; in the test on PC-3 prostate it was 82.2%. For the same molecule, the growth with SK-MEL-5 melanoma was 63.7%; in the test on UACC-62 melanoma it was 70.8%; in the test with LOX IMVI melanoma, 90.9%; in the test with SK-MEL-28 melanoma, 97.8%; in the test on SK-MEL-2 melanoma, 93.3%; in the test with EKVX NSCLC it was 67.8%. Besides, the growth in the test with SN12C renal was 86.8%; in the test with UO-31 renal, 72.6%; with TK-10 renal, 94.2%; in the test with ACHN renal, 90.8%; in the test with CAKI-1 renal, 77.6%; with A498 renal, 82.4%. Also, the growth with CCRF-CEM leukemia is 82.2%; in the test on MOLT-4 leukemia, 87.3%.

In the case of `COc1ccc(C2=NN(C=O)C(c3ccc(Oc4nc5c(c(=O)n(C)c(=O)n5C)n4C)c(OC)c3)C2)cc1` (stereo not given), the growth was 88.9% in the test on HCT-15 colon; 71.8% with HT29 colon; 94.1% in the test on SNB-75 CNS; 69.1% in the test with SNB-19 CNS; 90.1% in the test with U251 CNS; 78.4% in the test on PC-3 prostate. Besides, the growth was 59.8% in the test on SK-MEL-5 melanoma; 88.5% in the test on UACC-62 melanoma; 68.2% in the test with LOX IMVI melanoma; 97.8% with SK-MEL-28 melanoma; 100% with SK-MEL-2 melanoma; 91.8% in the test with EKVX NSCLC. The growth in the test on SN12C renal is 53.8%; with UO-31 renal it was 74%; in the test on TK-10 renal, 104%; in the test on ACHN renal it was 84.8%; in the test on CAKI-1 renal, 75.2%; in the test with A498 renal, 85.5%. Moreover, the results for the growth with CCRF-CEM leukemia and with MOLT-4 leukemia were 80.5% and 66.7%, respectively.

For `CC(=O)CC(=O)c1ccccc1.[Cu+2]`, the growth in the test on HCT-15 colon is 94.3%; with HT29 colon it was 106%; in the test with SNB-75 CNS it was 121%; with SNB-19 CNS, 96.6%; in the test with U251 CNS it was 105%; in the test with PC-3 prostate, 96.8%. Further, the growth with SK-MEL-5 melanoma is 82.8%; with UACC-62 melanoma, 95.8%; in the test with LOX IMVI melanoma, 83.9%; in the test on SK-MEL-28 melanoma, 105%; in the test on SK-MEL-2 melanoma it was 107%; in the test on EKVX NSCLC, 99.4%. In addition, the growth in the test with SN12C renal was 105%; in the test on UO-31 renal it was 94.5%; with TK-10 renal it was 103%; in the test with ACHN renal it was 104%; in the test on CAKI-1 renal, 101%; with A498 renal, 141%. In addition, the growth in the test with CCRF-CEM leukemia was -10.7% (active); in the test on MOLT-4 leukemia, 91.7%.

The record behind these values is PubChem BioAssay (NCI).
